Bioassay records from PubChem.
An excerpt weighted towards active compounds, which were near 1.5% of everything screened.
GALR2 agonist: agonists of human galanin receptor 2 (GALR2). O43603. GALR2-expressing cells, agonist activation read-out. activation, % (no concentration beside the values). 0.48% of 140,000 active. AID 803; in the data active means activation above about 5%, passing the limit was not always enough
Target sequence (O43603 whole entry, looked up): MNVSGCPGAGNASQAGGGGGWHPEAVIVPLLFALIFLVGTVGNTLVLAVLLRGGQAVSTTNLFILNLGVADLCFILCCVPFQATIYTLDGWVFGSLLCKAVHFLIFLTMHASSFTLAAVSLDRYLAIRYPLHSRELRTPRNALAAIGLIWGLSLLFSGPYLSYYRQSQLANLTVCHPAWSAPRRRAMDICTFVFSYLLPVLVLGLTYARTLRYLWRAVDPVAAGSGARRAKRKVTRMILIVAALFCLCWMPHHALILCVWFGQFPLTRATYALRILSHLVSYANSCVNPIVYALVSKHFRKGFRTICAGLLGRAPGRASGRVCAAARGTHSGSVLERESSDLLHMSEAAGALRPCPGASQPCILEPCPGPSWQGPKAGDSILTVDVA
S1P2 agonist: agonists of human S1P2 receptor | S1P2-expressing cell line, agonist reporter read-out | O95136 | activation, % at 4.5 µM | AID 729 | 0.46% of 97,000 active; in the data active means activation above about 16%
Target sequence (O95136 whole entry, looked up): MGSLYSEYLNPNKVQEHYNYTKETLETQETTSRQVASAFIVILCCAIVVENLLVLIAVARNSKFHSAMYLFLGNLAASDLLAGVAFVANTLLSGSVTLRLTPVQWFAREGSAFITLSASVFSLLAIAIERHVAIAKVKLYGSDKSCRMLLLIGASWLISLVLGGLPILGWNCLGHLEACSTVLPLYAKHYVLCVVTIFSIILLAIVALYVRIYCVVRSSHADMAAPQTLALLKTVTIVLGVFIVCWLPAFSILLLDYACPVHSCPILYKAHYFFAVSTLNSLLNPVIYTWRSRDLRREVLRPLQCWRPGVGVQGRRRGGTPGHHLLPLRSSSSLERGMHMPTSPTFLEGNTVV
Mac1 fbg inh: blocks human CD11b/CD18 adhesion to fibrinogen; P05107+P11215; K562 CD11b/CD18 adhesion to fibrinogen, ATPlite luminescence; Mn2+ added to activate the integrin; inhibition, % at 10 µM; 0.54% of 93,000 active;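 active means primary inhibition of 50% or more at 10 µM, then 40% or more on retest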
Mac1 fbg enh: enhancers of human CD11b/CD18 binding to fibrinogen | P05107+P11215 | K562 CD11b/CD18 adhesion to fibrinogen, ATPlite luminescence | activation, % at 10 µM | 0.07% of 93,000 active | AID 1499;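 active means 10 µM primary screen giving 50% or more activity, confirmed by 40% or more on retest at that dose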
S1P2 antag: S1P2 (human) receptor antagonism. O95136. cell-based S1P2 antagonist assay, inhibition at 5 uM. 0.21% of 97,000 active. AID 736. inhibition, % at 5 µM; in the data active means inhibition above about 45%;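 further: CRE beta-lactamase reporter cells expressing human S1P2 stimulated with S1P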
GALR2 antag: GALR2 (human) receptor antagonism; 0.39% of 140,000 active; O43603; AID 828; inhibition, % at 4 µM; GALR2-expressing cells, antagonist mode; in the data active means inhibition above about 27%;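 further: cells stimulated with galanin 1-16 at roughly its EC80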
Large screens that a line does not name were inactive.

CCCCNC(=S)NNC(=O)C12CC3CC(CC(C3)C1)C2	none
Cc1cccc(N2CCN(C(=O)CSCc3c(C)noc3C)CC2)c1C	Mac1 fbg inh 99
CCc1ccc(NC(=O)N(Cc2ccco2)C(C)c2cccs2)cc1 (stereo unspecified)	S1P2 agonist 41
FC(F)(F)c1nc(N2CCCC2)ncc1-c1nnnn1-c1ccc(Cl)cc1	Mac1 fbg inh 55
Cn1c(NC(=O)c2ccc(S(=O)(=O)N3CCOCC3)cc2)cc(=O)n(C)c1=O	none (no result: S1P2 agonist, Mac1 fbg inh, Mac1 fbg enh, S1P2 antag)
Cc1ccc(N(Cc2ccccc2F)S(C)(=O)=O)cc1C	none
COc1cc(-c2cc(-c3ccccc3)nc(SCC(=O)Nc3nccs3)c2C#N)cc(OC)c1OC	S1P2 agonist 31 (no result: Mac1 fbg inh, Mac1 fbg enh)
C/C(=N\NC(=O)c1cc(-c2ccc(C)s2)[nH]n1)c1ccco1	none (no result: S1P2 agonist, Mac1 fbg inh, Mac1 fbg enh, S1P2 antag)
Oc1ccc(O)c(-c2cnns2)c1	none (no result: S1P2 agonist, Mac1 fbg inh, Mac1 fbg enh, S1P2 antag)
COc1ccc(N(C(=O)CCl)C(C)(C(=O)Nc2c(C)cccc2C)c2ccccn2)cc1 (stereo unspecified)	none (no result: S1P2 agonist, S1P2 antag)
Cc1cccc(-n2nc3c([n+]2[O-])CCc2nonc2-3)c1C	none (no result: S1P2 agonist, Mac1 fbg inh, Mac1 fbg enh, S1P2 antag)
CCOC(=O)c1sc(NC(=O)CCN2C(=O)c3cccc([N+](=O)[O-])c3C2=O)c(C(=O)OCC)c1C	none
O=c1oc2c(CN3CCOCC3)c(O)ccc2c2c1CCCC2	GALR2 agonist 5.0 (no result: S1P2 agonist, S1P2 antag)
COc1ccc(CCNC(=O)CSCc2ccc(Cl)cc2)cc1OC	none (no result: S1P2 agonist, Mac1 fbg inh, Mac1 fbg enh, S1P2 antag)
Nc1ccccc1-c1nnc(-c2ccc(-c3ccccc3)cc2)o1	S1P2 agonist 20
COc1ccc(Br)cc1CN1CCCC(C(=O)N2CCCCC2)C1 (stereo unspecified)	none
COc1cccc(Cn2c(N)c(C#N)c3nc4ccccc4nc32)c1OC	S1P2 agonist 24
COc1ccc(OC)c(NC(=O)CSc2nnc(C3CCCCC3)n2-c2ccccc2)c1	none (no result: Mac1 fbg inh, Mac1 fbg enh)
COc1ccc(-n2c(C)cc(C(=O)CN3C(=O)c4ccccc4C3=O)c2C)cc1	none (no result: S1P2 agonist, S1P2 antag)
Cc1ccc(NC(=O)CN(C)C(=O)COc2cccc3cccnc23)cc1	none (no result: S1P2 agonist, Mac1 fbg inh, Mac1 fbg enh, S1P2 antag)
COc1ccc(Cn2c(-c3ccco3)nc3oc4cc(OC)ccc4c(=O)c3c2=O)cc1	S1P2 agonist 79
O=C(NCCCN1CCCCCC1)C1CC(=O)N(CCc2ccccc2)C1 (stereo unspecified)	Mac1 fbg enh 82
Brc1ccc2[nH]c3nc(SCCN4CCOCC4)nnc3c2c1	S1P2 agonist 16 (no result: Mac1 fbg inh, Mac1 fbg enh)
N#CC1=C(N)NC(SCC(=O)Nc2ccc(Br)cc2)=C(C#N)C12CCCCC2	Mac1 fbg inh 83
Cc1cccc(NC(=O)Nc2ccc(C#N)cc2)n1	GALR2 antag 38 (no result: S1P2 agonist, S1P2 antag)
COc1ccc(-n2c(NC(=O)c3ccc(Br)o3)c(C#N)c3nc4ccccc4nc32)cc1	GALR2 agonist 5.4, Mac1 fbg inh 90
Cc1ccc(-c2nn(-c3ccccc3)cc2/C=N/NC(=O)c2ccc(Br)o2)cc1	S1P2 antag 100 (no result: Mac1 fbg inh, Mac1 fbg enh)
CCOC(=O)c1cc2c(=O)n3ccccc3nc2n(CCOC)c1=NC(=O)C(C)(C)C	GALR2 agonist 8.7, S1P2 agonist 25
Cc1ccc(OCCCCn2ccnc2)c(Cl)c1	none
CS(=O)(=O)NCC(c1ccco1)N1CCN(c2ccc(F)cc2)CC1 (stereo unspecified)	none (no result: S1P2 agonist, S1P2 antag)
CSc1nnc(-c2cc3c(s2)-c2ccccc2CC3)o1	none
Fc1ccc(-n2nnnc2-c2cnc(-c3cccs3)nc2C(F)(F)F)cc1	S1P2 antag 76
CCCCCc1ccc(CC(=O)Nn2c(C)nc3ccccc3c2=O)cc1	Mac1 fbg inh 88
O=C(CSc1ccc2ccccc2c1)Nc1ccncc1	Mac1 fbg inh 86
O=C(Nc1ccc(F)cc1)c1ccccc1S(=O)(=O)c1ccccc1[N+](=O)[O-]	none (no result: S1P2 agonist, Mac1 fbg inh, Mac1 fbg enh, S1P2 antag)
COc1ccc(Cn2c(N)c(C#N)c3nc4ccccc4nc32)cc1	S1P2 agonist 31
CCOc1ccc(/C=N/Nc2cc(=O)n(C)c(=O)n2C)cc1	none (no result: S1P2 agonist, Mac1 fbg inh, Mac1 fbg enh, S1P2 antag)
CCOC(=O)c1nn(-c2ccccc2)c(C#N)c1NC(=O)c1nn(CC)cc1Br	S1P2 agonist 24
COc1ccc(NC(=O)CCC2CCCCC2)cc1S(=O)(=O)N1CCCCC1	none (no result: S1P2 agonist, S1P2 antag)
CCOc1cc(/C=N/NC(=O)c2cccnc2)ccc1OCC(=O)N1CCOCC1	none (no result: S1P2 agonist, S1P2 antag)
CC1=C(C)CC(C(=O)NNC(=O)c2ccccc2)C(C(=O)O)C1 (stereo unspecified)	none (no result: Mac1 fbg inh, Mac1 fbg enh)
COC(=O)Cc1c(C)c2ccc(OCC(=O)N3CCOCC3)cc2oc1=O	none
CC(C)(C)c1ccc(-c2csc(NNC3=NCCCCC3)n2)cc1	Mac1 fbg inh 89
O=C(CCS(=O)(=O)c1ccc(Br)cc1)Nc1ccc(Br)cc1F	none (no result: S1P2 agonist, Mac1 fbg inh, Mac1 fbg enh, S1P2 antag)
CCOc1ccc(C2NC(=O)C(C#N)=C(S)N2c2ccc(OC)cc2)cc1OC (stereo unspecified)	none (no result: Mac1 fbg inh, Mac1 fbg enh)
CCOC(=O)c1c(NC(=O)CSc2nc3nc(C)cc(C)n3n2)sc(CC)c1C	none (no result: S1P2 agonist, Mac1 fbg inh, Mac1 fbg enh, S1P2 antag)
COc1ccc2[nH]c(=O)c3c(c2c1)OC(C)(C)C=C3	S1P2 antag 57
Cc1ccc(N=C2NC(=O)CS2)c(C)c1	none
c1ccc(OCCSc2nnnn2-c2ccccc2)cc1	S1P2 agonist 62
Cc1nn(-c2ccccc2)c(C)c1NC(=O)COc1ccc(Br)cc1Cl	none (no result: S1P2 agonist, S1P2 antag)
CCOC(=O)c1cc2c(=O)n3ccccc3nc2n(CCCOC)c1=NC(=O)c1cccnc1	S1P2 agonist 22 (no result: Mac1 fbg inh, Mac1 fbg enh)
Cc1ccc(NC(=S)N2CCN(c3ncccn3)CC2)c(C)c1	none (no result: S1P2 agonist, S1P2 antag)
CCOC(=O)c1cc2c(=O)n3ccccc3nc2n(Cc2ccco2)c1=NC(=O)c1cccnc1	none
COCCn1c(SCC(=O)N2CC(=O)Nc3ccccc32)nc2ccccc21	none (no result: S1P2 agonist, Mac1 fbg inh, Mac1 fbg enh, S1P2 antag)
CCOC(=O)Nc1ccc2c(c1)N(C(=O)CCN1CCOCC1)c1ccccc1S2=O (stereo unspecified)	GALR2 antag 41
O=C(NCCc1c[nH]c2ccccc12)c1cccc(S(=O)(=O)Nc2ccccc2Cl)c1	Mac1 fbg inh 56 (no result: S1P2 agonist, S1P2 antag)
CCOC(=O)c1cc2c(=O)n3ccccc3nc2n(CCOC)c1=NC(=O)c1ccncc1	GALR2 agonist 7.5, S1P2 agonist 19
c1ccc(CCCNc2ncnc3nc[nH]c23)cc1	none (no result: S1P2 agonist, S1P2 antag)
CCCCCCc1cc2cc(C(=O)Nc3ccccc3)c(=O)oc2cc1O	none (no result: S1P2 agonist, Mac1 fbg inh, Mac1 fbg enh, S1P2 antag)
CCC(C)n1c(NC(=O)c2ccccc2)c(C#N)c2nc3ccccc3nc21 (stereo unspecified)	GALR2 agonist 34, S1P2 agonist 56 (no result: Mac1 fbg inh, Mac1 fbg enh)
COC(=O)c1cc(COc2ccc3oc(C)c(C(=O)OC(C)C)c3c2)c(C)o1	none
Cc1ccc2[nH]c3c(N4CCN(Cc5ccc6c(c5)OCO6)CC4)ncnc3c2c1	Mac1 fbg inh 91, S1P2 antag 69
COc1ccc(-n2c(C)cc(C(=O)COC(=O)Cn3cnc4ccccc43)c2C)cc1	Mac1 fbg inh 97
CCCCCCn1c(NCC)nc2c1c(=O)n(C)c(=O)n2C	Mac1 fbg inh 73
CCCCC(CC)C(=O)NCCc1ccc(S(N)(=O)=O)cc1 (stereo unspecified)	none
c1ccc(-c2nnc(-c3ccccc3)o2)cc1	none (no result: Mac1 fbg inh, Mac1 fbg enh)
CC(C)CNS(=O)(=O)c1ccc(OCC(=O)NCC2CCCO2)c(Cl)c1 (stereo unspecified)	none (no result: Mac1 fbg inh, Mac1 fbg enh)
COc1ccc(CNC(=O)C2=C(C)C(=O)OC23CCC(C)CC3)cc1 (stereo unspecified)	none
